Measurements: the supplement of paper PMC3545927
This is one part of the list. The hit rate among all sequences tested is not known here.

Target: furin, P09958
Test: furin cleavage Z-score vs untreated control; higher = more cleavage, active = 3.5 or more, inactive = 1 or less, 8 variable residues between constant flanks
In short: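 Peptides 8 residues long, fused to a cDNA oligonucleotide, were fixed to magnetic beads by the N-terminus and exposed to purified furin. The 0.01 ml reactions contained 50 mM HEPES pH 7.5 with CaCl2 and NaCl at 1:10 enzyme:substrate and ran 7.5, 15 or 30 min. For the cleavage Z-score, log counts of sequenced released DNA were compared with furin-free reactions, lowess-adjusted and scaled by median absolute deviation.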

Sequence of furin, P09958 (P09958 whole entry): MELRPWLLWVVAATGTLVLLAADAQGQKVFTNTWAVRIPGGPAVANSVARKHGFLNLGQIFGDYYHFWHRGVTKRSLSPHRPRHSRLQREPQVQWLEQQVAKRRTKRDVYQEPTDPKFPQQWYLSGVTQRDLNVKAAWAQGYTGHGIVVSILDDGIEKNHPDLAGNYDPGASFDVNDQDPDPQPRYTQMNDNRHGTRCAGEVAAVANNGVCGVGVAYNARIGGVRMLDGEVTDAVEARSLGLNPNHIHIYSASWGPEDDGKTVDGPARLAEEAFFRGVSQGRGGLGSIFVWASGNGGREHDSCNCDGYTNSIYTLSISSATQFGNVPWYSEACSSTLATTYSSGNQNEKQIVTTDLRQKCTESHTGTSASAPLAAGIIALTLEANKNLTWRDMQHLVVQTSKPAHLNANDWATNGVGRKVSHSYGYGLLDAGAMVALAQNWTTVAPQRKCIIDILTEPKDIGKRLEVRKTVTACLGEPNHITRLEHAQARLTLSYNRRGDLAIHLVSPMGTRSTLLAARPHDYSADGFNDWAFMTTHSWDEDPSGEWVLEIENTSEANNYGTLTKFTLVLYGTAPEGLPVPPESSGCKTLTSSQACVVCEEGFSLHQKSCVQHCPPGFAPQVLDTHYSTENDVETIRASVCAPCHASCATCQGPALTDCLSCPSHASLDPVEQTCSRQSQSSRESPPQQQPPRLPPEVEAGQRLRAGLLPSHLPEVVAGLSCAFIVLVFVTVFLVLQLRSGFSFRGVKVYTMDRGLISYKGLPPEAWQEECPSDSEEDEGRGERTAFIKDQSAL

## CADIIICDECAGNASASA [HC816]
7.5 min
  furin cleavage Z-score: -1.61 (inactive)
15 min
  furin cleavage Z-score: -0.956 (inactive)
30 min
  furin cleavage Z-score: 0.174 (inactive)

## CARQKREIDVAGNASASA [FS-3035]
7.5 min
  furin cleavage Z-score: 10.8 (active)
15 min
  furin cleavage Z-score: 12.7 (active)
30 min
  furin cleavage Z-score: 11.5 (active)

## CARQIRGLEEAGNASASA [FS-2443]
7.5 min
  furin cleavage Z-score: 0.837 (inactive)
15 min
  furin cleavage Z-score: 3.93 (active)
30 min
  furin cleavage Z-score: 3.31

## CARQKRSIVVAGNASASA [FS-2507]
7.5 min
  furin cleavage Z-score: 7.83 (active)
15 min
  furin cleavage Z-score: 9.33 (active)
30 min
  furin cleavage Z-score: 8.84 (active)

## CARQIRYSVPAGNASASA [FS-1767]
7.5 min
  furin cleavage Z-score: 0.304 (inactive)
15 min
  furin cleavage Z-score: 0.942 (inactive)
30 min
  furin cleavage Z-score: -0.474 (inactive)

## CARQKRIIGGAGNASASA [FS-2754]
7.5 min
  furin cleavage Z-score: -1.16 (inactive)
15 min
  furin cleavage Z-score: -0.537 (inactive)
30 min
  furin cleavage Z-score: 0.0214 (inactive)

## CAWLQYFLTRAGNASASA [HC583]
7.5 min
  furin cleavage Z-score: -0.459 (inactive)
15 min
  furin cleavage Z-score: -0.712 (inactive)
30 min
  furin cleavage Z-score: -0.977 (inactive)

## CASWAIKWEYAGNASASA [HC516]
7.5 min
  furin cleavage Z-score: -0.904 (inactive)
15 min
  furin cleavage Z-score: -1.39 (inactive)
30 min
  furin cleavage Z-score: 0.896 (inactive)

## CARDQRDKDGAGNASASA [FS-2412]
7.5 min
  furin cleavage Z-score: 0.132 (inactive)
15 min
  furin cleavage Z-score: -0.98 (inactive)
30 min
  furin cleavage Z-score: -1.37 (inactive)

## CARGLRSIMEAGNASASA [FS-1709]
7.5 min
  furin cleavage Z-score: -0.826 (inactive)
15 min
  furin cleavage Z-score: 0.557 (inactive)
30 min
  furin cleavage Z-score: 1.78

## CAETKRSINEAGNASASA [FS-2539]
7.5 min
  furin cleavage Z-score: -1.27 (inactive)
15 min
  furin cleavage Z-score: -0.817 (inactive)
30 min
  furin cleavage Z-score: -0.177 (inactive)

## CARKRRSKSRAGNASASA [FS-2272]
7.5 min
  furin cleavage Z-score: 5.87 (active)
15 min
  furin cleavage Z-score: 6.56 (active)
30 min
  furin cleavage Z-score: 5.23 (active)

## CARKRRDTGGAGNASASA [FS-2346]
7.5 min
  furin cleavage Z-score: 5.14 (active)
15 min
  furin cleavage Z-score: 4.44 (active)
30 min
  furin cleavage Z-score: 2.79

## CARKRRSQDGAGNASASA [FS-1858]
7.5 min
  furin cleavage Z-score: 8.67 (active)
15 min
  furin cleavage Z-score: 10.1 (active)
30 min
  furin cleavage Z-score: 6.23 (active)

## CARAVRSINEAGNASASA [FS-2411]
7.5 min
  furin cleavage Z-score: 6.03 (active)
15 min
  furin cleavage Z-score: 6.9 (active)
30 min
  furin cleavage Z-score: 7.81 (active)

## CATTPCSGSTAGNASASA [HC1938]
7.5 min
  furin cleavage Z-score: -0.179 (inactive)
15 min
  furin cleavage Z-score: -0.988 (inactive)
30 min
  furin cleavage Z-score: -0.748 (inactive)

## CAEVVTETWVAGNASASA [HC153]
7.5 min
  furin cleavage Z-score: -0.809 (inactive)
15 min
  furin cleavage Z-score: -0.763 (inactive)
30 min
  furin cleavage Z-score: -1.97 (inactive)

## CAEDGVNYATAGNASASA [HC240]
7.5 min
  furin cleavage Z-score: -0.763 (inactive)
15 min
  furin cleavage Z-score: -1.25 (inactive)
30 min
  furin cleavage Z-score: -0.298 (inactive)

## CARPKRKVAPAGNASASA [FS-2284]
7.5 min
  furin cleavage Z-score: 1.89
15 min
  furin cleavage Z-score: 0.659 (inactive)
30 min
  furin cleavage Z-score: 3.08

## CARKRRLVAPAGNASASA [FS-2216]
7.5 min
  furin cleavage Z-score: 3.99 (active)
15 min
  furin cleavage Z-score: 5.02 (active)
30 min
  furin cleavage Z-score: 5.53 (active)

## CATERLYVGGAGNASASA [HC1499]
7.5 min
  furin cleavage Z-score: 0.0385 (inactive)
15 min
  furin cleavage Z-score: 0.416 (inactive)
30 min
  furin cleavage Z-score: -0.694 (inactive)

## CAKTRRSVDGAGNASASA [FS-2248]
7.5 min
  furin cleavage Z-score: 6.46 (active)
15 min
  furin cleavage Z-score: 7.09 (active)
30 min
  furin cleavage Z-score: 5.86 (active)

## CAYPVREKKDAGNASASA [FS-739]
7.5 min
  furin cleavage Z-score: -0.917 (inactive)
15 min
  furin cleavage Z-score: 0.614 (inactive)
30 min
  furin cleavage Z-score: 0.838 (inactive)

## CALNPREKKDAGNASASA [FS-941]
7.5 min
  furin cleavage Z-score: -0.953 (inactive)
15 min
  furin cleavage Z-score: 0.314 (inactive)
30 min
  furin cleavage Z-score: 0.019 (inactive)

## CARALRLVDGAGNASASA [FS-2410]
7.5 min
  furin cleavage Z-score: -0.828 (inactive)
15 min
  furin cleavage Z-score: -0.615 (inactive)
30 min
  furin cleavage Z-score: -0.629 (inactive)

## CARKRRQSEGAGNASASA [FS-1733]
7.5 min
  furin cleavage Z-score: 10.4 (active)
15 min
  furin cleavage Z-score: 12.6 (active)
30 min
  furin cleavage Z-score: 8.83 (active)

## CASKSRIKKDAGNASASA [FS-91]
7.5 min
  furin cleavage Z-score: 7.52 (active)
15 min
  furin cleavage Z-score: 6.56 (active)
30 min
  furin cleavage Z-score: 6.64 (active)

## CASYLKGSSGAGNASASA [HC740]
7.5 min
  furin cleavage Z-score: -0.0827 (inactive)
15 min
  furin cleavage Z-score: -0.32 (inactive)
30 min
  furin cleavage Z-score: -1.27 (inactive)

## CAIQRLHGLSAGNASASA [HC1602]
7.5 min
  furin cleavage Z-score: -1.82 (inactive)
15 min
  furin cleavage Z-score: 1.34
30 min
  furin cleavage Z-score: -0.804 (inactive)

## CAWVVTSTWVAGNASASA [HC2148]
7.5 min
  furin cleavage Z-score: -0.151 (inactive)
15 min
  furin cleavage Z-score: 0.93 (inactive)
30 min
  furin cleavage Z-score: -1.01 (inactive)

## CASKGRRRKDAGNASASA [FS-1656]
7.5 min
  furin cleavage Z-score: 5.25 (active)
15 min
  furin cleavage Z-score: 6.69 (active)
30 min
  furin cleavage Z-score: 5.72 (active)

## CAFKIRMYVGAGNASASA [HC474]
7.5 min
  furin cleavage Z-score: -0.697 (inactive)
15 min
  furin cleavage Z-score: 0.386 (inactive)
30 min
  furin cleavage Z-score: -0.234 (inactive)

## CARTNRDMHGAGNASASA [FS-3109]
7.5 min
  furin cleavage Z-score: -0.446 (inactive)
15 min
  furin cleavage Z-score: 1.17
30 min
  furin cleavage Z-score: -0.99 (inactive)

## CARKRRSLGDAGNASASA [FS-2976]
7.5 min
  furin cleavage Z-score: 11.1 (active)
15 min
  furin cleavage Z-score: 13.3 (active)
30 min
  furin cleavage Z-score: 9.59 (active)

## CARTIRSFEGAGNASASA [FS-2240]
7.5 min
  furin cleavage Z-score: 3.24
15 min
  furin cleavage Z-score: 4.83 (active)
30 min
  furin cleavage Z-score: 5.83 (active)

## CACTMLVCGDAGNASASA [HC1526]
7.5 min
  furin cleavage Z-score: -1.57 (inactive)
15 min
  furin cleavage Z-score: -1.58 (inactive)
30 min
  furin cleavage Z-score: 0.193 (inactive)

## CARKRRVLTPAGNASASA [FS-2979]
7.5 min
  furin cleavage Z-score: -0.402 (inactive)
15 min
  furin cleavage Z-score: -0.0349 (inactive)
30 min
  furin cleavage Z-score: -1.55 (inactive)

## CARFGRQDEGAGNASASA [FS-1947]
7.5 min
  furin cleavage Z-score: -2.89 (inactive)
15 min
  furin cleavage Z-score: -0.0904 (inactive)
30 min
  furin cleavage Z-score: -0.336 (inactive)

## CARKRRVRKDAGNASASA [FS-1560]
7.5 min
  furin cleavage Z-score: 8.86 (active)
15 min
  furin cleavage Z-score: 7.9 (active)
30 min
  furin cleavage Z-score: 6.61 (active)

## CALYFQSGTVAGNASASA [TV3]
7.5 min
  furin cleavage Z-score: -1.09 (inactive)
15 min
  furin cleavage Z-score: -1.65 (inactive)
30 min
  furin cleavage Z-score: -0.81 (inactive)

## CAVFSQMETKAGNASASA [HC648]
7.5 min
  furin cleavage Z-score: -1.33 (inactive)
15 min
  furin cleavage Z-score: -0.992 (inactive)
30 min
  furin cleavage Z-score: -0.89 (inactive)

## CAGYTGDFDSAGNASASA [HC882]
7.5 min
  furin cleavage Z-score: 0.222 (inactive)
15 min
  furin cleavage Z-score: -2.26 (inactive)
30 min
  furin cleavage Z-score: -1.5 (inactive)

## CAICESAGVQAGNASASA [HC1532]
7.5 min
  furin cleavage Z-score: 0.831 (inactive)
15 min
  furin cleavage Z-score: -0.227 (inactive)
30 min
  furin cleavage Z-score: -1.02 (inactive)

## CARRKRKNKDAGNASASA [FS-1967]
7.5 min
  furin cleavage Z-score: -0.815 (inactive)
15 min
  furin cleavage Z-score: 0.207 (inactive)
30 min
  furin cleavage Z-score: 1.06

## CARRKRLRQDAGNASASA [FS-2780]
7.5 min
  furin cleavage Z-score: 0.471 (inactive)
15 min
  furin cleavage Z-score: 0.0552 (inactive)
30 min
  furin cleavage Z-score: 1.44

## CARKGRCVEPAGNASASA [FS-2686]
7.5 min
  furin cleavage Z-score: 3.13
15 min
  furin cleavage Z-score: 3.86 (active)
30 min
  furin cleavage Z-score: 4.66 (active)

## CARKRRSTNEAGNASASA [FS-2039]
7.5 min
  furin cleavage Z-score: 13.4 (active)
15 min
  furin cleavage Z-score: 14 (active)
30 min
  furin cleavage Z-score: 10.3 (active)

## CARKRKGSDDAGNASASA [FS-2696]
7.5 min
  furin cleavage Z-score: 1.74
15 min
  furin cleavage Z-score: 0.267 (inactive)
30 min
  furin cleavage Z-score: -0.22 (inactive)

## CARKGRNKEIAGNASASA [FS-2687]
7.5 min
  furin cleavage Z-score: 0.916 (inactive)
15 min
  furin cleavage Z-score: 0.216 (inactive)
30 min
  furin cleavage Z-score: 0.59 (inactive)

## CARRNRLRKDAGNASASA [FS-87]
7.5 min
  furin cleavage Z-score: 7.91 (active)
15 min
  furin cleavage Z-score: 8.84 (active)
30 min
  furin cleavage Z-score: 6.68 (active)

## CARKRRSTDFAGNASASA [FS-2217]
7.5 min
  furin cleavage Z-score: 9.58 (active)
15 min
  furin cleavage Z-score: 11.2 (active)
30 min
  furin cleavage Z-score: 9.06 (active)

## CARTGRPVEPAGNASASA [FS-2822]
7.5 min
  furin cleavage Z-score: -0.133 (inactive)
15 min
  furin cleavage Z-score: -0.269 (inactive)
30 min
  furin cleavage Z-score: -0.327 (inactive)
